Measurements as given in the supplement of paper PMC8728848.
Shown is part of a subset that was picked to be rich in the strongest signals.

Columns and labels:
Assay in all cases: glycan array binding signal (z-score within array); higher = stronger binding
Settings in all cases: glycan notation: IUPAC condensed, linker removed
[1] = target: Gal(b1-4)GlcNAc(b1-3)Gal(b1-4)GlcNAc(b1-3)GalNAc
Method in brief: (§1)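 Columns mapping to the same glycan were averaged after glycan names were converted to IUPAC-condensed notation. The data come from 3228 arrays in the Consortium for Functional Glycomics database, limited to those with an available protein sequence. Binding is reported as a within-array Z-score averaged across arrays of one protein sequence and across linkers.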

[2] = target: Gal(b1-4)GlcNAc(b1-3)Gal(b1-4)GlcNAc(b1-3)[Gal(b1-4)GlcNAc(b1-3)Gal(b1-4)GlcNAc(b1-6)]GalNAc
Method in brief: as §1

[3] = target: Gal(b1-4)GlcNAc(b1-3)Gal(b1-4)[Fuc(a1-3)]GlcNAc(b1-3)Gal(b1-4)[Fuc(a1-3)]GlcNAc
Method in brief: as §1

GalNAc(a1-3)GalNAc = target: GalNAc(a1-3)GalNAc
Method in brief: as §1

GalNAc(b1-3)GlcNAc = target: GalNAc(b1-3)GlcNAc
Method in brief: as §1

GalNAc(b1-4)GlcNAc = target: GalNAc(b1-4)GlcNAc
Method in brief: as §1

GalNAc3S(b1-4)GlcNAc3S = target: GalNAc3S(b1-4)GlcNAc3S
Method in brief: as §1

[4] = target: GalNAc3S(b1-4)[Fuc(a1-3)]GlcNAc
Method in brief: as §1

[5] = target: GlcA3S(b1-3)Gal(b1-4)GlcNAc(b1-3)Gal(b1-4)Glc
Method in brief: as §1

[6] = target: GlcNAc(a1-4)Gal(b1-4)GlcNAc
Method in brief: as §1

[7] = target: GlcNAc(a1-4)Gal(b1-4)GlcNAc(b1-3)Gal(b1-4)[Fuc(a1-3)]GlcNAc(b1-3)Gal(b1-4)[Fuc(a1-3)]GlcNAc
Method in brief: as §1

[8] = target: GlcNAc(b1-3)Gal(b1-4)GlcNAc(b1-2)Man(a1-3)[GlcNAc(b1-3)Gal(b1-4)GlcNAc(b1-2)Man(a1-6)]Man(b1-4)GlcNAc(b1-4)[Fuc(a1-6)]GlcNAc
Method in brief: as §1

[9] = target: GlcNAc(b1-3)Gal(b1-4)GlcNAc(b1-2)[GlcNAc(b1-3)Gal(b1-4)GlcNAc(b1-6)]Man(a1-6)[GlcNAc(b1-3)Gal(b1-4)GlcNAc(b1-2)Man(a1-3)]Man(b1-4)GlcNAc(b1-4)GlcNAc
Method in brief: as §1

[10] = target: GlcNAc(b1-3)Gal(b1-4)GlcNAc(b1-3)Gal(b1-4)GlcNAc(b1-2)[GlcNAc(b1-3)Gal(b1-4)GlcNAc(b1-3)Gal(b1-4)GlcNAc(b1-6)]Man(a1-6)[GlcNAc(b1-3)Gal(b1-4)GlcNAc(b1-3)Gal(b1-4)GlcNAc(b1-2)Man(a1-3)]Man(b1-4)GlcNAc(b1-4)[Fuc(a1-6)]GlcNAc
Method in brief: as §1

[11] = target: GlcNAc(b1-3)Gal(b1-4)GlcNAc(b1-3)Gal(b1-4)GlcNAc(b1-3)Gal(b1-4)GlcNAc(b1-3)Gal(b1-4)GlcNAc(b1-2)Man(a1-3)[GlcNAc(b1-3)Gal(b1-4)GlcNAc(b1-3)Gal(b1-4)GlcNAc(b1-3)Gal(b1-4)GlcNAc(b1-3)Gal(b1-4)GlcNAc(b1-2)Man(a1-6)]Man(b1-4)GlcNAc(b1-4)[Fuc(a1-6)]GlcNAc
Method in brief: as §1

[12] = target: Man(a1-2)Man(a1-3)[Man(a1-6)]Man(a1-6)[Man(a1-2)Man(a1-3)]Man(b1-4)GlcNAc(b1-4)GlcNAc
Method in brief: as §1

[13] = target: Man(a1-2)Man(a1-6)[Man(a1-3)]Man(a1-6)[Man(a1-2)Man(a1-2)Man(a1-3)]Man
Method in brief: as §1

Man(a1-6)Man = target: Man(a1-6)Man
Method in brief: as §1

[14] = target: Neu5Ac(a2-3)Gal(b1-3)GalNAc(b1-4)[Neu5Ac(a2-3)]Gal(b1-4)Glc
Method in brief: as §1

[15] = target: Neu5Ac(a2-3)Gal(b1-3)[Fuc(a1-4)]GlcNAc(b1-3)Gal(b1-4)[Fuc(a1-3)]GlcNAc
Method in brief: as §1

[16] = target: Neu5Ac(a2-3)Gal(b1-4)GlcNAc
Method in brief: as §1

[17] = target: Neu5Ac(a2-3)Gal(b1-4)GlcNAc(b1-2)Man(a1-3)[GlcNAc(b1-4)][Neu5Ac(a2-3)Gal(b1-4)GlcNAc(b1-2)Man(a1-6)]Man(b1-4)GlcNAc(b1-4)GlcNAc
Method in brief: as §1

[18] = target: Neu5Ac(a2-3)Gal(b1-4)GlcNAc(b1-2)Man(a1-3)[Neu5Ac(a2-3)Gal(b1-4)GlcNAc(b1-2)Man(a1-6)]Man(b1-4)GlcNAc(b1-4)GlcNAc
Method in brief: as §1

[19] = target: Neu5Ac(a2-3)Gal(b1-4)GlcNAc(b1-2)[Neu5Ac(a2-3)Gal(b1-4)GlcNAc(b1-6)]Man(a1-6)[Neu5Ac(a2-3)Gal(b1-4)GlcNAc(b1-2)Man(a1-3)]Man(b1-4)GlcNAc(b1-4)GlcNAc
Method in brief: as §1

[20] = target: Neu5Ac(a2-3)Gal(b1-4)GlcNAc(b1-3)GalNAc
Method in brief: as §1

[21] = target: Neu5Ac(a2-3)Gal(b1-4)[Fuc(a1-3)]GlcNAc(b1-3)Gal(b1-4)GlcNAc
Method in brief: as §1

[22] = target: Neu5Ac(a2-6)Gal(b1-4)GlcNAc(b1-2)Man(a1-3)Man(b1-4)GlcNAc(b1-4)GlcNAc
Method in brief: as §1

[23] = target: Neu5Ac(a2-6)Gal(b1-4)GlcNAc(b1-2)[Neu5Ac(a2-6)Gal(b1-4)GlcNAc(b1-4)]Man(a1-3)[GlcNAc(b1-4)][Neu5Ac(a2-6)Gal(b1-4)GlcNAc(b1-4)Man(a1-6)]Man(b1-4)GlcNAc(b1-4)GlcNAc
Method in brief: as §1

[24] = target: Neu5Ac(a2-6)Gal(b1-4)GlcNAc(b1-2)[Neu5Ac(a2-6)Gal(b1-4)GlcNAc(b1-6)]Man(a1-6)[Neu5Ac(a2-6)Gal(b1-4)GlcNAc(b1-2)Man(a1-3)][GlcNAc(b1-4)]Man(b1-4)GlcNAc(b1-4)GlcNAc
Method in brief: as §1

[25] = target: Neu5Ac(a2-6)Gal(b1-4)GlcNAc(b1-3)Gal(b1-4)GlcNAc(b1-3)Gal(b1-4)GlcNAc(b1-2)Man(a1-3)[Neu5Ac(a2-6)Gal(b1-4)GlcNAc(b1-3)Gal(b1-4)GlcNAc(b1-3)Gal(b1-4)GlcNAc(b1-2)Man(a1-6)]GalNAc
Method in brief: as §1

[26] = target: Neu5Ac(a2-6)Gal(b1-4)GlcNAc(b1-3)GalNAc
Method in brief: as §1

[27] = target: Neu5Ac(a2-8)Neu5Ac(a2-8)Neu5Ac(a2-3)Gal(b1-4)Glc
Method in brief: as §1

B1: GS7807Q-bfa-507-19-507 (Bacteroides fragilis) (protein)
chain: ASCNKFDDLNTNPDAATKVTAPMLATKLILNITQQGSAKNFVYHSMLSKQIAWSENASDEQYNLFGRTDFDGYTILTNCQKMVDAANEGDKDSYAALAKFMKAYKLFYKSLEVGDIPYSDALKGEEGVQKPKYDTQKEVMRQVLEDLEEAYTLFSSGSDFDGDPIFGGDTENWKKTVVAFELKVLTHLCKKDTDADLKVKERFARLVSSGSLMTSNADNFQLVYSNKAGQLYPFYYTQNKHSDYLMMSSVIIDNLKKFNDYRMFYYASPAKAQTDKGIKDSEWDAYLSIDPSDSYSNISVLYGKGEFCLANLRYTRVPEGEPLMRLSYAEQNFILAEGAVRGWISEDASTYYKKGIEASMNFIADNTPDKEEYTHGRTITQEYIQEYLAQPVIQLSGDKEKDLEMILLQRYLASFLQHPYDAYYDYRRTGYPVLPINPSTNLNTEKNKIPTRWMYPEAEFSYNPDNANEAVQRQYNGSDDVNKLMWILQ
glycan array binding signal (z-score) [1]: -0.268 | glycan array binding signal (z-score) [2]: -0.074 | glycan array binding signal (z-score) [3]: -0.174 | glycan array binding signal (z-score) (GalNAc(a1-3)GalNAc): -0.06 | glycan array binding signal (z-score) (GalNAc(b1-3)GlcNAc): -0.454 | glycan array binding signal (z-score) (GalNAc(b1-4)GlcNAc): 3.09 | glycan array binding signal (z-score) (GalNAc3S(b1-4)GlcNAc3S): -0.279 | glycan array binding signal (z-score) [4]: -0.654 | glycan array binding signal (z-score) [5]: 0.23 | glycan array binding signal (z-score) [6]: -0.604 | glycan array binding signal (z-score) [7]: 3.02 | glycan array binding signal (z-score) [8]: 2.43 | glycan array binding signal (z-score) [9]: 1.65 | glycan array binding signal (z-score) [10]: 2.73 | glycan array binding signal (z-score) [11]: -0.41 | glycan array binding signal (z-score) [12]: -0.639 | glycan array binding signal (z-score) [13]: 0.113 | glycan array binding signal (z-score) (Man(a1-6)Man): 0.531 | glycan array binding signal (z-score) [14]: -0.316 | glycan array binding signal (z-score) [15]: -0.38 | glycan array binding signal (z-score) [16]: -0.496 | glycan array binding signal (z-score) [17]: -0.905 | glycan array binding signal (z-score) [18]: -0.347 | glycan array binding signal (z-score) [19]: 1.35 | glycan array binding signal (z-score) [20]: -0.737 | glycan array binding signal (z-score) [21]: -0.425 | glycan array binding signal (z-score) [22]: -0.09 | glycan array binding signal (z-score) [23]: 0.481 | glycan array binding signal (z-score) [24]: 0.863 | glycan array binding signal (z-score) [25]: 3.17 | glycan array binding signal (z-score) [26]: 0.841 | glycan array binding signal (z-score) [27]: -0.141
